The panel holds about 83,000 compounds, 20% with a hit somewhere; the sample as a whole holds those more often.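 Each cell line was grown in a 96-well plate and treated with one concentration of compound for 48 hours. Values below 10 were considered active.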 Values without a mark were called inactive. Calls of active or inactive are those of the source.
The molecules below were run on HL-60(TB) leukemia (assay: NCI-60 one-dose screen, 48 h (100 = growth as untreated, 0 = no growth, -100 = all killed)). Settings: 10 µM unless noted.

| Compound | growth |
| --- | --- |
| COc1c(B(O)O)cccc1-c1cc(C)c2c(ccc3[nH]ncc32)n1 | 23.8% |
| O=C1/C(=C/c2ccc(F)cc2)Sc2c(Br)cccc21 | 103% |
| CCOC(=O)c1[nH]c2cc(Cl)ccc2c1[C@@H](C(=O)NC(C)(C)C)N(CC)C(=O)CCCCC#Cc1cccc2c1CN(C1CCC(=O)NC1=O)C2=O (stereo not given in full) | -7.29% (active) |
| CCOc1c(B(O)O)cccc1-c1nc2ccc3[nH]ncc3c2c2c1CCCC2 | 23.6% |
| O=C(NCCN1CCOCC1)OCc1ccc2c(Cl)cc(Cl)c(O)c2n1 | 73.1% |
| CCCCCCCCCCCCOB(OCCCCCCCCCCCC)OCCCCCCCCCCCC | 107% |
| Cc1ccccc1N1C(c2ccccc2)=NNC12C=CC(=O)C=C2Cl (stereo not given) | 82.4% |
| O=C(O)C1CCC(=O)N1C(=O)OCc1ccccc1 (stereo not given) | 84.1% |
| CCN(CC)CCCNc1cc(OC)cc2nc3cc(Cl)ccc3nc12 | -9.05% (active) |
| CN(C)CCCC1(c2ccc(F)cc2)OCc2cc(-c3cc4ccccc4s3)ccc21 (stereo not given) | 22.3% |
| COc1cnc2c(c1)C(=O)c1c-2n(CCCNC2=NCCS2)c(=O)c2cc(F)ccc12 | -45.5% (active) |
| CCCCSc1cc(C)nc(N)n1 | 96.6% |
| COc1ccc(-c2c[nH]c(C(=O)O)c2-c2cc(OC)c(OC)c(OC)c2)cc1 | -13.8% (active) |
| C/C(=C\CCc1ccsc1)CC/C=C(\C)CCCN1CCC(CO)CC1 | -49.9% (active) |
| CCN1/C(=C/C=C/C=C/c2sc3ccccc3[n+]2CC)Sc2ccccc21 | -58.4% (active) |
| COc1cc(CNC(=O)c2ccsc2Nc2ccnc(C(F)(F)F)c2)ccc1O | 102% |
| CCCC(=O)c1cccs1 | 87.9% |
| COc1ccc(/C(=C\c2cc(OC)c(OC)c(OC)c2)C(=O)N2CCN(c3ccccc3)CC2)cc1O | 106% |
| COc1ccc(C2=NN(C(=O)c3ccc(S(C)(=O)=O)cc3)C(c3ccc(OC)c(OC)c3)C2)c(OC)c1 (stereo not given) | 69% |
| COc1cc([C@@H]2c3cc4c(cc3[C@H](OC3OC5COC(c6ccccc6)OC5C(O)C3O)[C@H]3COC(=O)[C@H]23)OCO4)cc(OC)c1OC (stereo not given in full) | -33.6% (active) |
| [O-]/[N+](=C\c1ccc(-n2cc(Cc3ccccc3Cc3cn(-c4ccc(/C=[N+](/[O-])c5ccccc5)cc4)nn3)nn2)cc1)c1ccccc1 | 98.4% |
| NNC(=O)Cc1ccccc1 | 73.1% |
| COc1ccc(-c2cc(-c3nnc(SC/C(=N\O)c4ccccc4)n3-c3ccccc3)c3ccccc3n2)cc1 | 94.3% |
| COc1cccc(C(=O)NNC(=O)c2cccc3ccccc23)c1 | 97.8% |
| COc1cc2nc(-c3cnc(N(C)C)nc3)nc(NC3CCN(Cc4ccccc4)CC3)c2cc1OC | -52.3% (active) |

— PubChem BioAssay (NCI)
